This is an account of results in PubChem BioAssay (NCI).

The panel holds about 83,000 compounds, 20% with a hit somewhere; the sample as a whole holds those more often.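 48-hour exposure, single concentration, 96-well plates; percent growth endpoint where 0 means no net growth. Active: below 10.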 The source made the active and inactive calls.

In this experiment the test system is MOLT-4 leukemia. Kind of experiment: NCI-60 one-dose screen, 48 h (100 = growth as untreated, 0 = no growth, -100 = all killed). As to conditions: 10 µM unless noted.
With `CCC(C)[C@@H]1NC(=O)[C@@H]2CCCN2C(=O)[C@H](Cc2ccccc2)NC(=O)[C@@H]2CCCN2C(=O)[C@H](Cc2ccccc2)NC(=O)[C@@H]2CCCN2C(=O)[C@H](Cc2ccccc2)NC1=O` (some centres not stated), the growth was 89.7% (inactive).

For `O=C1CC(c2nc3ccccc3s2)CN1C1CCCCC1` (configuration not stated), the growth was 90.9% (inactive).

For the compound `Cc1cc(OCc2ccc(C(F)(F)F)cc2)c2c(c1)C(=O)C=C(NCCN1CCCC1)C2=O`, the growth is 16.4% (inactive).

Consider `O=C1Nc2ccccc2C12CC(c1ccccc1)=NN2` (configuration not stated), for which the growth is 38.7% (inactive).

Regarding `CCN(CC)CCC(=O)Nc1ccc(Cn2nnc3c2C(=O)c2nnn(Cc4ccc(NC(=O)CCN(CC)CC)cc4)c2C3=O)cc1`, the growth was -28.9% (active).

As to `Cn1cc(-c2nc(-c3c[nH]c4ccccc34)cs2)c2cccnc21`, the growth was 19.9% (inactive).

For `CCN(CC)CCCC(C)N/C(=C1\C(=O)NC(=O)\C1=C(/NC(C)CCCN(CC)CC)c1cccc(OC)c1)c1cccc(OC)c1` (configuration not stated), the growth was -10.5% (active).
